Source: PubChem (National Center for Advancing Translational Sciences (NCATS))
Abeta rescue: A-beta toxicity reversal in yeast. 410,000 tested, 0.063% active. yeast expressing A-beta42, growth rescue, OD600, 48 h; response scale: 0% DMSO, 100% iron-clioquinol control. Potency, µM (titrated, usually from 46.1 µM), hits mostly activators; note: potency is the fitted concentration of half-maximal effect; nearly all actives have a fitted effect of over 55% in size
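Yeast growth medium received pinned compounds, then yeast cells expressing toxic A-beta were added; plates incubated at 30 C for 48 hr. Growth read as absorbance at 600 nm, normalized to DMSO and equimolar FeCl3 plus clioquinol controls.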
TDP-43 yeast inh: rescues yeast growth from TDP-43 toxicity; TDP-43 expressing yeast growth rescue, BacTiter-Glo, 24 h; Potency, µM (doses to about 46.1 µM), for inactives: at the highest dose growth rescue (activation), most hits filed as activators; 410,000 tested, 1.8% active; AID 652104; note: potency is the fitted concentration of half-maximal effect; % of control where 0% means no effect; nearly all actives have a fitted effect of over 50% in size
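Growth rescue of TDP-43-toxic yeast measured as ATP luminescence (BacTiter-Glo). Cells grown to mid-log in raffinose, induced in galactose at OD600=0.02, exposed to compound 24 hr at 30 deg C.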
IDH1 R132H inh: inhibitors of human mutant IDH1 R132H; O75874; IDH1-R132H enzyme, NADPH consumption, diaphorase/resazurin fluorescence; Potency, µM (series often up to 76.6 µM), for the others: top-dose activity change, negative = inhibition, actives largely listed as inhibitors; 390,000 tested, 0.093% active; AID 602179; note: potency is the fitted concentration of half-maximal effect; % is set by controls: 0 for no effect and ±100 for the full control effect; nearly all actives have a fitted effect of over 65% in size
Target sequence (O75874 whole entry R132H, stated change not applied): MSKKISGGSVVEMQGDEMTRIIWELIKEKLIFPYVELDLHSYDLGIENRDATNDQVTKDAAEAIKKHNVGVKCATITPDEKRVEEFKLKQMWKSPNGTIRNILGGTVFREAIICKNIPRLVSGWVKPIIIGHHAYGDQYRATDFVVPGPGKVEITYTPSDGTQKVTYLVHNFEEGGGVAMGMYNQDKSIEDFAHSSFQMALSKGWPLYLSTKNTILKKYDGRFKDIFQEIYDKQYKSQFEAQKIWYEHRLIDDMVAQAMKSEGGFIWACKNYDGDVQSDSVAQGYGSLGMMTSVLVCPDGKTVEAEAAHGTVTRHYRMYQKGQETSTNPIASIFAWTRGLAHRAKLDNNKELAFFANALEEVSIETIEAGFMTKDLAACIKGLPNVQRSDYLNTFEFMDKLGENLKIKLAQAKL
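IDH1-R132H (0.5 ug/mL) preincubated 30 min with compound, then NADPH (0.016 mM) and alpha-KG (2 mM) added; 80 min at RT, pH 7.5. Remaining NADPH coupled via diaphorase/resazurin to fluorescence (540/590 nm); concentration-response curves normalized to no-enzyme control.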
LDHA inh: inhibitors of human lactate dehydrogenase A | purified LDHA, NADH/diaphorase-resazurin fluorescence; hits give low values | activity change, % (values are at about 110 or 230 µM) | 480,000 tested, 0.15% active | AID 1347041; in the data active = activity change below about -30%; inconclusive = mostly about -25% to -30%;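 note: plate controls were DMSO wells for no effect and wells without enzyme for full effect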
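LDH5 2 nM; NADH 0.06 mM, pyruvate 0.2 mM; 200 mM Tris pH 7.4, EDTA, Tween-20; 5 min RT. Detection: diaphorase 0.133 mg/mL + resazurin 37 µM, fluorescence ex540/em590 at 0 and 20 min; normalized to enzyme-free and DMSO wells.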
aSyn rescue: inhibitors of alpha-synuclein toxicity in yeast; Yeast expressing alpha-synuclein, growth rescue, BacTiter-Glo, 24 h; Potency, µM (series often up to 46.1 µM), inactives show at the top dose growth rescue (activation), most hits filed as activators; 370,000 tested, 0.14% active; AID 652106; note: potency is the fitted concentration of half-maximal effect; % of control where 0% means no effect; nearly all actives have a fitted effect of over 65% in size
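Rescue of yeast growth: cells expressing toxic alpha-synuclein, induced in galactose at OD600 0.02, incubated with compound 24 h at 30 C. ATP luminescence quantified growth; inhibitors of toxicity appear as activators.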
FUS suppressor: suppressors of FUS proteinopathy in yeast; Potency, µM (top dose mostly 76.6 µM), actives largely listed as activators; 390,000 tested, 0.24% active; AID 1347120; S. cerevisiae FUS-expressing, growth rescue, OD600, 24 h;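 note: potency is the fitted concentration of half-maximal effect; plate controls were DMSO vehicle for no effect and reference control for full effect; nearly all actives have a fitted effect of over 55% in size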
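FUS-expressing yeast, raffinose-pregrown, induced in 2% galactose minimal medium at OD 0.005; compounds in a dilution series, 24hr at 30C. Growth restoration read as absorbance at 600 nm. CP55940 positive control, DMSO negative.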
Active calls of the source: *; i = inactive; ? = inconclusive; . = not tested or not shown; [ ] = another dose, or the depositor's remark. This is a sample that favours compounds with a hit; in the whole collection about 2% have one here. Unless noted, calls come from the whole dose curve; as a rule, active = well fitted curve in the direction sought with a large enough effect; inconclusive = small, poorly fitted or top-dose-only effect, or another doubt; inactive = no such curve, though single readings can be large; an effect the other way counts as inactive or inconclusive.

SMILES	Abeta rescue	TDP-43 yeast inh	IDH1 R132H inh	LDHA inh	aSyn rescue	FUS suppressor
O=C(c1ccc2c(c1)OCO2)N1CCN(c2cccc(C(F)(F)F)c2)CC1	i	22%	0%	-6	0%	i
O=C(Nc1ccccc1C(=O)NC1CC1)c1cnc2ccccc2n1	.	.	.	28	.	.
CCCCCC(=O)NNC(=S)NC(=O)c1ccc([N+](=O)[O-])cc1	?	-7%[9.22 µM]	4%	-5	22µM*	i
O=C(CCNc1cc(Cl)cc(Cl)c1)c1cccs1	i	10µM*	1%	-1	-42%	i
CN(C)c1nc2c(c(=O)[nH]c(=O)n2C)n1Cc1ccccc1Cl	.	.	.	4	.	.
CN1CCc2c(sc3ncn4nc(CSc5nc6ccccc6o5)nc4c23)C1	.	.	.	4	.	.
CC1=C(C(=O)OC2CCCCCC2)C(c2c(F)cccc2Cl)CC(=O)N1 (configuration not stated)	i	11µM*	-2%	-7	.	i
Cc1oc(-c2ccc3c(c2)OCCO3)cc1C(=O)O	i	-48%	6%	0	-50%	.
O=C(COC(=O)c1ccc([N+](=O)[O-])o1)Nc1ccc(F)cc1	i	16µM*	9%	-1	-7%	i
Cc1ccc2c(c1)cc(S(=O)(=O)c1ccccc1)c(=O)n2CC(=O)N1CCCC1	.	.	.	10	.	.
COc1cc2c(cc1OC)/C(=C/c1ccc(Br)cc1)C(=O)OC2	i	13µM*	2%	2	16%	?
O=C(c1c(F)c(F)c(F)c(F)c1F)N1CCN(c2cccc(C(F)(F)F)c2)CC1	i	16µM*	9%	-5	5%	i
COc1cc(OC)c(/C=C2\C(=O)Nc3ccccc32)c(OC)c1	i	26%	-5%	0	14%	i
Cc1n[nH]c(=O)c2c(NC(=O)CSc3nnc(C)n3Cc3ccccc3)oc(C)c12	.	.	.	18	.	.
Cc1[nH]c2ccc(C(=O)N3CCN(c4ccccc4Cl)CC3)cc2c1C	i	20µM*	3%	-2	18µM*	i
CCCCC(=O)Nc1ncc([N+](=O)[O-])s1	i	16µM*	-2%	-10	0%	i
CCOc1ccccc1CN1CCC(O)CC1	i	-15%	4%	-20	0%	i
Cn1c2ccccc2c2cc(C(=O)O)ccc21	i	?	3%	-5	8%	i
Fc1ccc(/C=N/Nc2cc(C(F)(F)F)ccc2Cl)cc1	.	.	.	4	.	.
Cc1cc(C)c(OCC(=O)Nc2nc(-c3ccccn3)cs2)c(C)c1	i	-14%	4%	3	13µM*	?
COc1ccc(-c2nc(C)c(C(=O)NCc3ccccc3OC)s2)cc1	.	.	.	-2	.	.
CC(=O)NC1C(=O)N(CCN2CCOCC2)c2ccc(Br)cc21 (configuration not stated)	i	-15%	?	0	-1%	i
O=C(Nc1nc2cc3c(cc2s1)OCCO3)C1CCCCC1	i	25µM*	5%	0	-27%	i
CC1CCc2nc(NC(=O)CN3CCN(c4ccc(F)cc4)CC3)sc2C1 (configuration not stated)	i	16µM*	-2%	0	-5%	?
COC(=O)c1cc(NC(=O)CC2C(=O)OCCN2Cc2ccccc2)cc(C(=O)OC)c1 (configuration not stated)	i	?	30%	-3	.	i
Cc1ccc(N2CCN(C(=O)c3ccccc3Br)CC2)c(C)c1	i[9.22 µM]	16µM*	5%	-4	6%	i
CCCCN(CC)C(=O)c1cc2c(=O)n3cccc(C)c3nc2s1	i	35µM*	6%	0	-2%	i
c1cc(CNCCCn2ccnc2)ccn1	.	.	.	-1	.	.
CCS(=O)(=O)c1ncc(Cl)c(C(=O)N2CCN(c3cccc(Cl)c3)CC2)n1	i	13µM*	11%	-6	.	i
Cc1ccc(S(=O)(=O)CCC(=O)OCC(=O)c2cc(C)ccc2C)cc1	i	?	2%	-8	5%	i
